Source: PubChem BioAssay
Pf growth 48h: Primary qHTS for delayed death inhibitors of the malarial parasite plastid, 48 hour incubation. Potency, µM (titrated, usually from 28.7 µM), inactives show at the highest dose activity change, negative = inhibition, usual class: inhibitors. AID 504832, 2011. actives 5.9% (n = 310,000). P. falciparum luciferase growth in erythrocytes, 48 h; also: % is scaled to controls: 0 for no effect and ±100 for the full control effect
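Firefly luciferase activity from engineered P. falciparum reports growth; inhibitors lower the luminescent signal. Cultures contained 2% hematocrit erythrocytes at 0.1% final parasitemia.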
Sm TGR inh: qHTS Assay for the Inhibitors of Schistosoma Mansoni Peroxiredoxins; purified TGR, DTNB reduction, TNB absorbance 405 nm; Potency, µM (highest dose often 114 µM), inactives show top-dose activity change, negative = inhibition, actives largely listed as inhibitors; actives 3% (n = 360,000); AID 485364, 2010; also: % is scaled to controls: 0 for no effect and ±100 for the full control effect; nearly all actives have a fitted effect of over 60% in size
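First, TGR (20 nM dispensed) and NADPH were mixed with compound. Second, a 15 min room-temperature incubation followed. Third, further NADPH and then DTNB were added to start the reaction. Finally, TNB absorbance was monitored kinetically.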
Pf growth 96h: Primary qHTS for delayed death inhibitors of the malarial parasite plastid, 96 hour incubation; AID 504834, 2011; P. falciparum luciferase reporter growth, 96 h; Potency, µM (doses to about 28.7 µM), inactives show at the highest dose activity change, negative = inhibition, most hits filed as inhibitors; actives 6.9% (n = 320,000); also: % is scaled to controls: 0 for no effect and ±100 for the full control effect
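Parasite growth measured via integrated firefly luciferase reporter in P. falciparum. Infected erythrocytes at 2% hematocrit, 0.05% parasitemia final were treated 96 hours at 37 C under 5% CO2, and luminescence was read.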
SARS PLpro yeast: qHTS of Yeast-based Assay for SARS-CoV PLP | S. cerevisiae expressing SARS-CoV PLpro, growth rescue | AID 485353, 2010 | Potency, µM (doses to about 32.9 µM), without a hit: at the highest dose activity, positive = growth rescue, actives largely listed as activators | actives 0.19% (n = 330,000); calls by dose curve; also: 0% is about no effect; nearly all actives have a fitted effect of over 55% in size
* = called active by the depositor; [ ] = another dose, or the depositor's remark. Rows were chosen to be rich in hits. Some 12% of all compounds tested hit in one or more screens of this group. Unless noted, calls follow the shape of the dose curve; as a rule, active = well fitted curve in the direction sought with a large enough effect; inconclusive = small, poorly fitted or top-dose-only effect, or another doubt; inactive = no such curve, though single readings can be large; an effect the other way counts as inactive or inconclusive. Potency is read from the fitted curve at half-maximal effect.

How did FC(F)(F)c1cccc(-c2nnn3c2nc(NC2CCCCC2)c2ccccc23)c1 do in these assays?
Sm TGR inh: -3%

What do the screens show for `CCSc1ncc(Cl)c(C(=O)Nc2sc(C(C)=O)c(C)c2C(=O)OC)n1`?
Sm TGR inh: 7%

Results for CCN1CCN(c2cc(C)c3cc(NC(=O)c4ccc(Br)o4)ccc3n2)CC1 ?
Pf growth 48h: 2.3µM*; Sm TGR inh: -7%; Pf growth 96h: 25%; SARS PLpro yeast: -3%

What do the screens show for `Cc1nn(C(=O)c2cccc([N+](=O)[O-])c2)c(C)c1Cl`?
Pf growth 48h: 4%; Sm TGR inh: -2%; Pf growth 96h: inconclusive; SARS PLpro yeast: 1%

What do the screens show for `COc1ccc2c3c(cccc13)C(=O)N(O)C2=O`?
Pf growth 48h: 13µM*; Sm TGR inh: 6%; Pf growth 96h: 15%; SARS PLpro yeast: -60%

Results for COC(=O)Cc1ccc(NC(=S)N2CCCC(CO)C2)cc1 (stereo not drawn) ?
Pf growth 48h: 15µM*; Sm TGR inh: -1%; Pf growth 96h: 97%; SARS PLpro yeast: 3%

Results for CCC(C)NC(=O)C1(O)c2cc(Br)ccc2NC(=O)N1c1cccc(OC)c1 (stereo not drawn) ?
Pf growth 48h: 7%[0.00184 µM]; Sm TGR inh: -15%; Pf growth 96h: inconclusive; SARS PLpro yeast: 0%

Results for Cc1cccc(N=Nc2ccc(O)c3ncccc23)c1 ?
Pf growth 48h: 1.9µM*; Sm TGR inh: -11%; Pf growth 96h: inconclusive

How did COc1cc(NC(=O)c2ccccc2Cl)c(OC)cc1NC(=O)CN1CCCCC1 do in these assays?
Pf growth 48h: 51%; Sm TGR inh: 5%; Pf growth 96h: 1.9µM*; SARS PLpro yeast: 1%

What do the screens show for `O=C(Nc1cc(-c2nc3ccccc3s2)ccc1Cl)c1cc2ccccc2o1`?
Sm TGR inh: 1%

Results for Oc1ccc(NCc2cccs2)cc1 ?
Pf growth 48h: inconclusive; Sm TGR inh: 50µM*; Pf growth 96h: inconclusive; SARS PLpro yeast: -8%

What do the screens show for `COc1cc2c(cc1OC)CN(C(=O)CSc1nc(C)cc(C)c1C#N)CC2`?
Pf growth 48h: inconclusive; Sm TGR inh: -10%; Pf growth 96h: 6.6µM*; SARS PLpro yeast: 11%

What do the screens show for `CN(CC(=O)Nc1ccc(Cl)cc1)C(=O)CNC(=O)Cc1cccc2ccccc12`?
Pf growth 48h: -19%; Sm TGR inh: -15%; Pf growth 96h: -19%; SARS PLpro yeast: -2%

How did COCCOC1CCN(C(=O)C2CCC(=O)N(CCc3ccccc3)C2)CC1 (stereo not drawn) do in these assays?
Pf growth 48h: -6%; Sm TGR inh: -3%; Pf growth 96h: 14%; SARS PLpro yeast: 12%

How did O=C1CCCC2=C1C(Cc1ccccc1)C1=C(CCCC1=O)O2 do in these assays?
Pf growth 48h: inconclusive; Sm TGR inh: 10µM*; Pf growth 96h: 24%; SARS PLpro yeast: -8%

Results for CC(=O)O[C@@]12CO[C@@H]1C[C@H](OC1OCC(O)C(O)C1O)[C@@]1(C)C(=O)[C@H](O)C3=C(C)[C@@H](OC(=O)[C@H](O)[C@@H](NC(=O)c4ccccc4)c4ccccc4)C[C@@](O)([C@@H](OC(=O)c4ccccc4)C12)C3(C)C (stereo partly drawn) ?
Pf growth 48h: inconclusive; Sm TGR inh: -21%; Pf growth 96h: 0.037µM*; SARS PLpro yeast: -8%

What do the screens show for `CCOc1cc(/C=C2\CCC/C(=C\c3cc(Cl)c(O)c(OCC)c3)C2=O)cc(Cl)c1O`?
Pf growth 48h: inconclusive; Sm TGR inh: -25%; Pf growth 96h: 3.3µM*; SARS PLpro yeast: -17%

Results for Cc1ccc(C(=O)N2CC(=O)Nc3ccc(Br)cc3C2c2ccc(F)cc2)cc1C (stereo not drawn) ?
Sm TGR inh: -3%

How did O=C(CSc1ccsc1[N+](=O)[O-])NCc1ccco1 do in these assays?
Pf growth 48h: 12µM*; Sm TGR inh: -33%; Pf growth 96h: inconclusive; SARS PLpro yeast: -2%

What do the screens show for `O=C(NN(C(=O)C1CC1)c1nc2ccccc2s1)C1CC1`?
Pf growth 48h: 27%; Sm TGR inh: 5%; Pf growth 96h: 4.1µM*; SARS PLpro yeast: 22%

What do the screens show for `Cn1c(=O)[nH]c(=O)c2c1nc(N1CCN(c3cccc(Cl)c3)CC1)n2CCCc1ccccc1`?
Pf growth 48h: 15%; Sm TGR inh: 2%; Pf growth 96h: -22%; SARS PLpro yeast: 3%

What do the screens show for `C/C(=N\NC(=S)Nc1ccccc1C)C1Cc2ccccc2C(=O)O1` (stereo not drawn)?
Pf growth 48h: inconclusive; Sm TGR inh: -29%; Pf growth 96h: 12%; SARS PLpro yeast: 0%

What do the screens show for `O=C(NCc1ccc(Cl)cc1)C(=O)Nc1ccc(Br)cc1`?
Sm TGR inh: 0%

Results for O=C1NCCCC1C(=O)Nc1cccc(C(F)(F)F)c1 (stereo not drawn) ?
Pf growth 48h: -20%; Sm TGR inh: 10%; Pf growth 96h: -5%; SARS PLpro yeast: -5%

How did O=C(NCc1ccccc1Cl)C1CCN(C(=O)N2CCOc3ccccc32)CC1 do in these assays?
Sm TGR inh: 4%

How did Cc1ccc(/C=C/C(=O)Nc2nn[nH]n2)o1 do in these assays?
Pf growth 48h: 13%; Sm TGR inh: 20µM*; Pf growth 96h: inconclusive; SARS PLpro yeast: -15%

How did CC(C)CC(NC(=O)OC(C)(C)C)c1cn([C@@H](Cc2ccc(O)cc2)C(=O)N2CCN(C(=O)OC(C)(C)C)CC2)nn1 (stereo partly drawn) do in these assays?
Pf growth 48h: inconclusive; Sm TGR inh: 5%; Pf growth 96h: 4.7µM*; SARS PLpro yeast: 1%

How did Cc1ccc(NC(=O)c2cc(S(=O)(=O)N3CCOCC3)cn2C)cc1Cl do in these assays?
Pf growth 48h: -8%; Sm TGR inh: -2%; Pf growth 96h: -2%; SARS PLpro yeast: 0%

Results for O=c1cc(O)n(-c2ccccc2)c(=S)[nH]1 ?
Pf growth 48h: -8%; Sm TGR inh: 2µM*; Pf growth 96h: inconclusive; SARS PLpro yeast: -4%

Results for O=C(CC(CC(=O)c1ccccc1)c1ccccc1)c1ccccc1 ?
Pf growth 48h: -8%; Sm TGR inh: 3%; Pf growth 96h: 1%; SARS PLpro yeast: -1%

Results for CCCN(C(=O)c1ccccc1Cc1ccccc1)C1CCS(=O)(=O)C1 (stereo not drawn) ?
Pf growth 48h: inconclusive; Sm TGR inh: -1%; Pf growth 96h: inconclusive; SARS PLpro yeast: -5%

What do the screens show for `COc1ccc2cc(CO)n(C)c2c1`?
Pf growth 48h: 12µM*; Sm TGR inh: -12%; Pf growth 96h: inconclusive; SARS PLpro yeast: -6%

What do the screens show for `COc1ccc(C(=O)NCCS(=O)(=O)NCc2ccccc2)cc1`?
Pf growth 48h: 2%; Sm TGR inh: 1%; Pf growth 96h: 8%; SARS PLpro yeast: 1%

How did CC(C)C[C@H](NC(=O)NCc1ccccc1Cl)C(=O)O do in these assays?
Pf growth 48h: 7%; Sm TGR inh: 7%; Pf growth 96h: 0.93µM*; SARS PLpro yeast: -2%
